This is part of a sample that, as a whole, favours compounds with a hit. Of some 83,000 tested, about 20% had one in any assay.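 Results are percent growth after 48 hours of single-concentration exposure. 100 means growth as in untreated cells, lower positive values show inhibition; negative values down to -100 show cell death.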 Unmarked numbers belong to inactive results. Activity calls are given as the source filed them. Rule for the calls: active = growth percent below 10; inactive = the rest.

The values that follow come from PubChem BioAssay (NCI).

Some test systems named below: NCI-H23 lung; NCI-H226 lung; NCI-H322M lung; HOP-62 NSCLC; NCI-H460 lung; HOP-92 NSCLC; NCI-H522 lung; A549/ATCC NSCLC; 786-0 renal; DU-145 prostate; K-562 leukemia; MALME-3M melanoma; MDA-MB-231 breast; RXF 393 renal; SF-268 CNS; SF-295 CNS; SF-539 CNS; UACC-257 melanoma; M14 melanoma.
Common to all, as to assay: NCI-60 one-dose screen, 48 h (100 = growth as untreated, 0 = no growth, -100 = all killed)
What all share (details): 10 µM unless noted

On to `CS(=O)(=O)Nc1cc(-c2ccc3ncnc(Nc4ccc5c(cnn5Cc5ccncc5)c4)c3c2)cnc1Cl`, for which the growth in the experiment with NCI-H23 lung is 62.2%; in the experiment with NCI-H226 lung, 92%; in the experiment on NCI-H322M lung, 76%; in the experiment with HOP-62 NSCLC, 43.9%; in the experiment on NCI-H460 lung it was 97.2%; with HOP-92 NSCLC, -7.79% (active). Moreover, the growth in the experiment with NCI-H522 lung is 46.4%; in the experiment with A549/ATCC NSCLC, 86%; with 786-0 renal, 66.3%; with DU-145 prostate it was 78.9%; in the experiment on K-562 leukemia it was 53.5%; in the experiment with MALME-3M melanoma it was 20.8%. Further, the growth is 43.4% in the experiment on MDA-MB-231 breast; 21.1% in the experiment with RXF 393 renal; 45% with SF-268 CNS; 84.5% with SF-295 CNS; 50.3% with SF-539 CNS; 59.4% in the experiment on UACC-257 melanoma. In addition, in the experiment with M14 melanoma, the growth is 56.2%.

On to `CCN1C(=O)N(CC)C2C1NN=c1s/c(=C\c3ccc(OC)cc3)c(=O)n12` (configuration not stated), for which the growth in the experiment on NCI-H23 lung was 32.2%; with NCI-H226 lung it was 60.5%; in the experiment with NCI-H322M lung, 45.9%; in the experiment with HOP-62 NSCLC, 37.1%; with NCI-H460 lung it was 4.22% (active); with HOP-92 NSCLC, 33%. Besides, the growth with NCI-H522 lung is -9.26% (active); with A549/ATCC NSCLC, 10%; with 786-0 renal, 20.8%; in the experiment on DU-145 prostate, 6.18% (active); with K-562 leukemia, 8.38% (active); in the experiment on MALME-3M melanoma it was 40.2%. Further, the growth is 16.3% in the experiment with MDA-MB-231 breast; 33.9% in the experiment on RXF 393 renal; 49.4% with SF-268 CNS; 13.2% with SF-295 CNS; -21.4% (active) in the experiment with SF-539 CNS; 56.3% in the experiment with UACC-257 melanoma. Besides, the growth with M14 melanoma was 6.11% (active).

For the compound `Nc1c(C(=O)Nc2cccc3ncccc23)sc2nc3c(cc12)CN(Cc1ccccc1)CC3`, the growth is 67.7% with NCI-H23 lung; 77.2% with NCI-H226 lung; 83% in the experiment with NCI-H322M lung; 73.1% in the experiment with HOP-62 NSCLC; 84.3% in the experiment on NCI-H460 lung; 74.1% with HOP-92 NSCLC. Further, the growth with NCI-H522 lung is 55.8%; in the experiment with A549/ATCC NSCLC, 90.3%; in the experiment with 786-0 renal, 88.1%; in the experiment with DU-145 prostate, 93.9%; with K-562 leukemia it was 34.8%; with MALME-3M melanoma, 76.2%. For the same compound, the growth with MDA-MB-231 breast is 75.3%; in the experiment on RXF 393 renal, 80.8%; in the experiment with SF-268 CNS it was 84.6%; in the experiment with SF-295 CNS, 67.5%; with SF-539 CNS, 88.7%; with UACC-257 melanoma, 69.2%. The growth in the experiment with M14 melanoma is 90.1%.

In the case of `Cc1cccc(NC(=O)Cn2cc(CN3CCN(c4ccnc5cc(Cl)ccc45)CC3)nn2)c1`, the growth with NCI-H23 lung is 89.4%; in the experiment with NCI-H226 lung, 75.5%; in the experiment with NCI-H322M lung it was 93.1%; with HOP-62 NSCLC it was 80.1%; with NCI-H460 lung it was 94%; with HOP-92 NSCLC, 56.3%. For the same compound, the growth with NCI-H522 lung was 80.3%; with A549/ATCC NSCLC it was 94.1%; with 786-0 renal, 101%; in the experiment on DU-145 prostate it was 106%; in the experiment with K-562 leukemia, 71.6%; in the experiment with MALME-3M melanoma, 92.5%. For the same compound, the growth in the experiment on MDA-MB-231 breast is 78.2%; in the experiment with RXF 393 renal, 90.7%; in the experiment on SF-268 CNS it was 81.8%; in the experiment with SF-295 CNS, 93.7%; in the experiment with SF-539 CNS, 93.4%; with UACC-257 melanoma it was 105%. For the same compound, in the experiment on M14 melanoma, the growth is 92.5%.

For the compound `O=C(C[C@]1(O)C(=O)Nc2ccc(Br)cc21)c1ccco1`, the growth with NCI-H23 lung is 97%; with NCI-H226 lung, 92.9%; in the experiment with NCI-H322M lung it was 93.8%; in the experiment with HOP-62 NSCLC, 106%; with NCI-H460 lung it was 105%; in the experiment on HOP-92 NSCLC, 102%. Also, the growth in the experiment on NCI-H522 lung was 88.3%; with A549/ATCC NSCLC, 104%; in the experiment on 786-0 renal, 108%; with DU-145 prostate it was 106%; in the experiment on K-562 leukemia it was 93.8%; in the experiment with MALME-3M melanoma it was 84.1%. The growth with MDA-MB-231 breast was 98.6%; in the experiment on RXF 393 renal it was 108%; in the experiment with SF-268 CNS it was 88.5%; in the experiment on SF-295 CNS, 103%; in the experiment with SF-539 CNS, 104%; with UACC-257 melanoma, 101%. For the same compound, the growth in the experiment with M14 melanoma was 99.1%.

Turning to `COc1ccc(-c2nc(SCC(=O)Nc3nc4ccc(C)cc4s3)[nH]c(=O)c2C#N)cc1OC`, the growth in the experiment on NCI-H23 lung is 103%; with NCI-H226 lung it was 83.6%; in the experiment with NCI-H322M lung, 101%; with HOP-62 NSCLC, 74.8%; in the experiment with NCI-H460 lung, 100%; with HOP-92 NSCLC, 102%. The growth in the experiment with NCI-H522 lung is 105%; with A549/ATCC NSCLC, 105%; with 786-0 renal, 105%; with DU-145 prostate, 114%; with K-562 leukemia, 94.4%; with MALME-3M melanoma, 103%. Further, the growth is 97.9% in the experiment with MDA-MB-231 breast; 113% with RXF 393 renal; 95.9% in the experiment on SF-268 CNS; 96.4% in the experiment with SF-295 CNS; 92.9% with SF-539 CNS; 103% with UACC-257 melanoma. For the same compound, the growth in the experiment on M14 melanoma is 91.3%.

As to `Nc1nc(N)c2c(n1)NC(c1cccc(Nc3ccnc4cc(C(F)(F)F)ccc34)c1)CC(c1ccc3c(c1)OCO3)=N2` (configuration not stated), the growth was 82.4% with NCI-H23 lung; 97.7% in the experiment on NCI-H226 lung; 96.2% with NCI-H322M lung; 65.7% in the experiment with HOP-62 NSCLC; 58.8% with NCI-H460 lung; 54.4% in the experiment on HOP-92 NSCLC. Besides, the growth in the experiment on NCI-H522 lung was 42.2%; in the experiment with A549/ATCC NSCLC, 60.3%; with 786-0 renal it was 72.6%; with DU-145 prostate, 86.9%; in the experiment with K-562 leukemia it was 16.1%; in the experiment with MALME-3M melanoma it was 72.5%. Besides, the growth with MDA-MB-231 breast was 86.1%; in the experiment on RXF 393 renal, 52.2%; with SF-268 CNS it was 68.2%; with SF-295 CNS, 80%; in the experiment on SF-539 CNS it was 95.4%; with UACC-257 melanoma it was 77.7%. For the same compound, the growth in the experiment on M14 melanoma is 67.3%.

In the case of `CS(=O)(=O)c1ccc(-c2nc3ccccc3n2CC(=O)N/N=C/c2ccccc2)cc1`, the growth in the experiment on NCI-H23 lung is 94.2%; in the experiment on NCI-H226 lung, 98.8%; in the experiment on NCI-H322M lung, 95.5%; with HOP-62 NSCLC, 89%; with NCI-H460 lung, 107%; with HOP-92 NSCLC it was 96.3%. Besides, the growth in the experiment on NCI-H522 lung was 79.1%; in the experiment on A549/ATCC NSCLC it was 97.2%; in the experiment on 786-0 renal, 97.1%; in the experiment with DU-145 prostate, 111%; with K-562 leukemia it was 92.3%; in the experiment with MALME-3M melanoma, 82.4%. For the same compound, the growth in the experiment with MDA-MB-231 breast is 97.6%; in the experiment on RXF 393 renal it was 116%; in the experiment with SF-268 CNS, 97.5%; in the experiment with SF-295 CNS, 94.2%; in the experiment on SF-539 CNS it was 97.5%; with UACC-257 melanoma it was 98.8%. In the experiment on M14 melanoma, the growth is 90.4%.
